Screening results: PubChem BioAssay, several laboratories
Autofluor counter: counter-screen for toxin protease inhibitors: compound fluorescence; compound autofluorescence counterscreen, microsphere flow cytometry; active compounds read high; fluorescence intensity (test concentration not listed); 360,000 tested, 3.1% active; AID 624483; in the data active means fluorescence intensity above about 16000; inconclusive means no clear call, values can overlap the other calls
BoNT-A LC inh2: BoNT/A light chain protease inhibitors, primary screen, biochemical, flow cytometry, MLPCN library | Botulinum neurotoxin type A light chain protease (Clostridium botulinum A str. ATCC 3502) | multiplex microsphere protease substrate cleavage | inhibition, % at 10 µM | 360,000 tested, 0.17% active; further: plate controls were buffer without enzyme for full effect and enzyme alone for no effect
BoNT-F LC inh: BoNT/F light chain protease inhibitors, primary screen, biochemical, flow cytometry, MLPCN library; Multiplex microsphere protease cleavage assay; 360,000 tested, 0.22% active; Botulinum neurotoxin type F light chain protease (Clostridium botulinum); AID 588497, 2011; inhibition, % at 10 µM; in the data active means inhibition above about 35%, passing the limit was not always enough; inconclusive means no clear call, values can overlap the other calls; further: plate controls were buffer without enzyme for full effect and enzyme alone for no effect
Anthrax LF inh2: Bacillus anthracis LF protease inhibitors, primary screen, biochemical, multiplex microsphere, MLPCN library; Lethal factor (Bacillus anthracis), P15917; multiplex microsphere protease cleavage assay; inhibition, % at 10 µM; 360,000 tested, 0.12% active; AID 588501, 2011; further: plate controls were buffer without enzyme for full effect and enzyme alone for no effect
SSB-PriA inh: inhibitors of Klebsiella pneumoniae PriA binding to SSB C-terminal tail, primary screen, biochemical, AlphaScreen | 430,000 tested, 0.6% active | AlphaScreen SSBct-PriA binding, biotinylated peptide | PriA–SSB C-terminal tail interaction (Klebsiella pneumoniae) | inhibition, % at 33 µM; in the data active means inhibition mostly above about 37%, no sharp cut-off; inactive means mostly below about 20%;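 further: plate controls were negative control peptide for no effect and reference peptide for full effect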
Starred values were filed as active, the others as inactive; ? = inconclusive; . = no result shown; + = active, no number. A selection: hits, their analogues and other compounds. The true share with any hit is near 3.1%. Unless noted, no stated cut-off is given here; in the data, active means inhibition above about 30%; inconclusive means no clear call, values can overlap the other calls; inactive means below that.

SMILES	Autofluor counter	BoNT-A LC inh2	BoNT-F LC inh	Anthrax LF inh2	SSB-PriA inh
O=C(c1cccc(N2C(=O)CCC2=O)c1)N(CCn1cccn1)c1nc2ccccc2s1	.	.	.	.	-2
COc1ccc(C2=NOC(C(=O)NCc3ccc(F)cc3)C2)cc1 (stereo unspecified)	10404	0	2	-4	-6
CCc1ccc(-n2nnc3c(=O)n(Cc4nc(-c5ccc(OC)cc5)no4)cnc32)cc1	.	.	.	.	-3
CC(OC(=O)COc1ccc(Nc2ccccc2)cc1)C(=O)N(C)c1ccccc1 (stereo unspecified)	3985	4	6	3	40*
Cc1nc2cc(NC(=O)N3CCN(c4ccccn4)CC3)ccc2o1	6579	0	-10	-5	-13
Cc1ccc(/C=C/C(=O)c2ccc(OC(F)F)cc2)cc1	.	.	.	.	-2
COc1ccc(NC(=O)CSc2nc3c(cnn3-c3ccc(S(N)(=O)=O)cc3)c(=O)[nH]2)cc1	.	.	.	.	-5
CCC(C)NC(=O)C(Cc1ccccc1)NS(=O)(=O)c1ccc2c(c1)CCC(=O)N2 (stereo unspecified)	6284	2	-3	2	-10
CCc1nnc(NC(=O)Nc2ccccc2OC)s1	22103*	?	1	-7	-14
COc1ccc(S(=O)(=O)CC(=O)Nc2nc(-c3ccccn3)cs2)cc1	.	.	.	.	88*
CCCCNc1c([N+](=O)[O-])cc(C)cc1[N+](=O)[O-]	10403	-1	-8	-2	76*
O=C(Nc1nc(-c2cccs2)cs1)c1cccc(S(=O)(=O)N2CCCCCC2)c1	3918	0	-6	-5	5
CCOc1ccc(CCNC(=O)CCCN2C(=O)c3ccccc3C2=O)cc1OCC	21585*	?	2	-1	3
Cn1c(=O)cc(OCCCC(=O)Nc2cccnc2)c2ccccc21	23694*	-2	-2	-2	-17
Cc1nc(NCCNC(=O)c2cccc(F)c2)cc(-n2cccn2)n1	.	.	.	.	-13
CCOc1ccc2c(c1)nc(SCC(=O)c1ccc(Br)s1)n2C	16282*	2	-1	1	12
Cc1ccc(-c2nnc(N)s2)cc1	2326	0	7	1	-4
CCSc1ccccc1C(=O)N1CCN(C(=O)c2cnn3ccccc23)CC1	.	.	.	.	-15
O=C(O)CCCNS(=O)(=O)c1cccc2nsnc12	3928	2	0	-2	-11
Cc1ccccc1C(=O)c1cn[nH]c1-c1ccccc1O	3881	-2	-7	-1	10
Nc1ccc(-c2ccccc2)cc1	.	-2	.	.	-7
COc1ccc(S(=O)(=O)NCc2ccc(C(=O)O)cc2)cc1	20146*	0	1	0	3
Cc1ccc2nc(C3CN(C(=O)COc4ccccc4C)C3)[nH]c2c1	.	.	.	.	-9
CC(=NOC(=O)c1ccc(Cl)cc1)c1nccs1	3722	-1	1	-2	-13
COc1ccc(OC)c(Nc2nc(CC(N)=O)cs2)c1	.	.	.	.	-10
SMILES	Autofluor counter	BoNT-A LC inh2	BoNT-F LC inh	Anthrax LF inh2	SSB-PriA inh
CCCN1CCCc2cc(CCNC(=O)c3ccccc3Cl)ccc21	.	.	.	.	53*
O=C(c1ccccn1)N1CCN(S(=O)(=O)c2ccccc2)CC1	4157	1	0	-2	-1
Cc1ccc(NC(=O)CN2C/C(=C3\SC(=S)N(C4CCCC4)C3=O)c3ccccc32)c(C)c1	.	.	.	.	-24
Cc1cc(Br)ccc1NC(=O)CSc1cccc2cccnc12	.	.	.	.	82*
CCOC(=O)COc1ccc2c(c1)C(=O)CC(C)(C)O2	21356*	4	5	-4	-18
Cc1ccc(-c2nn(C)c(=O)c3ccccc23)cc1S(=O)(=O)N1CCOCC1	25828*	-11	-13	-7	-14
CCNc1nc(NCC)nc(C(=O)NN)n1	4432	1	-14	-5	83*
C=C(C)c1ccc(C(C)(C)NC(=O)N(Cc2ccccc2)Cc2ccco2)cc1	22989*	?	-1	-2	-22
Cn1c(-c2ccc3c(c2)OCO3)cnc1NC(=O)CCC(=O)NCCc1ccccc1	22472*	1	0	-2	4
CCCN1CCCc2cc(CCNC(=O)c3cccc(C)c3)ccc21	.	.	.	.	59*
CC1(C)CC(=O)C2=C(C1)N(Cc1ccco1)C(=O)C2(NC(=O)c1cccnc1)C(F)(F)F (stereo unspecified)	20736*	?	-1	-3	2
CC1(c2cccs2)CC(c2cccs2)=C(C#N)C(=O)N1 (stereo unspecified)	22806*	-2	-5	-1	1
Cc1noc(-c2cn(CCNC(=O)C3(c4ccccc4)CC3)nn2)n1	.	.	.	.	-10
COc1cc(C(=O)Nc2ccc(Nc3ccccc3)cc2)cc(OC)c1OC	3409	-1	-13	-15	43*
NS(=O)(=O)c1ccc(NC(=O)C2=Cc3ccccc3OC2)cc1	.	.	.	.	2
Cc1cc(C(F)(F)F)nn1CC(=O)Nc1ccc2c(c1)OCO2	5961	1	-7	4	-3
CC(SC1CCCC1)C(=O)Nc1ccnn1C(C)C (stereo unspecified)	20011*	?	-1	-8	-8
COc1ccc2cc(CN(C(=O)Nc3ccccc3)C3CCCC3)c(=O)[nH]c2c1	23679*	-3	-6	-1	-13
CC(C)C(=O)Nc1ccnc(-c2cccnc2)n1	22732*	0	1	0	-14
O=C(CN1C(=O)COc2ccccc21)N(Cc1cccnc1)Cc1cccc(F)c1	16903*	?	-4	0	-6
O=C(NC1CCCCCC1)c1ccc(=O)n(Cc2ccc(F)cc2)n1	.	.	.	.	-13
CCOC(=O)C(CC)Sc1ncnc2nc[nH]c12 (stereo unspecified)	3814	0	5	-1	-2
O=c1c2cc(N3CCOCC3)ccc2[nH]c(=S)n1CCCN1CCCC1	10120	1	-1	0	-8
COc1cc([C@H]2[C@@H]3CCCC[C@]3(O)CCN2CC(=O)Nc2ccc(C)cc2)ccc1O	22835*	1	-4	-5	3
Cc1ccc(-n2c(N)c(C(=O)N3CCN(C)CC3)sc2=S)cc1	21266*	-1	-2	-3	0
SMILES	Autofluor counter	BoNT-A LC inh2	BoNT-F LC inh	Anthrax LF inh2	SSB-PriA inh
Cc1cc(C(=O)Nc2nc3c(s2)CCCC3)cs1	16226*	-2	-4	-4	-3
O=C(NC1(C(F)(F)F)C(=O)Nc2c1c(=O)[nH]c(=O)n2Cc1ccccc1)c1ccc(Cl)cc1Cl (stereo unspecified)	16727*	-2	-3	-6	-2
O=C(Nc1ccccc1F)c1cc(C2CCN(C(=O)c3ccc(=O)[nH]c3)CC2)[nH]n1	.	.	.	.	-10
CN(C)c1ccc(NC(=O)CC2NCCNC2=O)cc1 (stereo unspecified)	21583*	?	2	-7	-8
O=C(CN1C(=O)c2ccccc2C1=O)NCC1COc2ccccc2O1 (stereo unspecified)	4846	-1	-13	-4	-10
Cc1ccc(C2CC(=O)c3cnc(N4CCc5ccccc5C4)nc3C2)cc1 (stereo unspecified)	19424*	?	2	-3	-15
Cc1ccccc1-n1ncc2c([N+](=O)[O-])cc([N+](=O)[O-])cc21	3242	0	0	-2	64*
COc1ccccc1C(=O)NC(=S)Nc1ccccc1N1CCCC1	5701	1	-3	0	.
COCC(=O)N1N=C(c2cccc(NS(C)(=O)=O)c2)C[C@H]1c1ccc(F)cc1	.	.	.	.	-6
O=C(Nc1ccc(F)cc1)OC1CCCC(NC(=O)c2cc(-c3ccccc3)on2)C1 (stereo unspecified)	.	.	.	.	-4
CCOC(=O)C1CCN(Cc2cn[nH]c2-c2ccccc2)CC1	20102*	-1	-2	3	-32
CCOc1ccc(/C(O)=C2\C(=O)C(=O)N(CCOCCO)C2c2ccccc2OC)cc1 (stereo unspecified)	23386*	?	-2	-1	.
